Rows were chosen to be rich in hits. Some 5.9% of all compounds tested hit in one or more screens of this group.
HepG2 viability – counter-screen for TGF-b inhibitors: cytotoxicity in HepG2 cells; HepG2 CAGA-GFP viability, ATP luminescence, 18 h; Potency, µM (doses to about 46.1 µM), for the others: top-dose activity change, negative = cytotoxicity, usual class: cytotoxic; actives 0.76% (n = 410,000); AID 588856
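HepG2 CAGA-GFP cells (1000/well, DMEM with 1% FBS) received compound, then TGF-beta at 500 pg/mL final, and were incubated 18 hours at 37 degrees C. Viability was read by CellTiter-Glo luminescence. Media-only wells were set as complete cell-killing and DMSO as no toxicity.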
TGFb SMAD3 inh – inhibitors of TGF-b signaling; HepG2 CAGA-GFP TGF-b/SMAD3 reporter, GFP fluorescence, 18 h; TGF-beta stimulated, 500 pg/mL final; Potency, µM (highest dose often 46.1 µM), without a hit: top-dose activity, negative = inhibition, usual class: inhibitors; actives 1.2% (n = 410,000); AID 588855; also: % is scaled to controls: 0 for no effect and ±100 for the full control effect; nearly all actives have a fitted effect of over 65% in size
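Inhibition of TGF-beta-driven CAGA-GFP reporter expression in HEPG2 cells is measured by cellular GFP fluorescence after 18 h stimulation with 500 pg/mL recombinant TGF-beta in 1% FBS medium at 37 degrees C.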
KB-V1 cytotox – kills drug-selected multidrug resistant KB-V1 cells. actives 3.4% (n = 400,000). Potency, µM (titrated, usually from 46.1 µM), hits mostly cytotoxic. KB-V1 MDR cells viability, CellTiter-Glo, 72 h; also: % is scaled to controls: 0 for no effect and ±100 for the full control effect; nearly all actives have a fitted effect of over 60% in size
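Potencies derive from concentration-effect curves fitted to normalized luminescence (CellTiter-Glo) of KB-V1 cells treated for 72 h at 37 degrees C in phenol-red-free DMEM containing 10% FBS.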
KB-3-1 cytotox – kills parental KB-3-1 adenocarcinoma cells | KB-3-1 viability, CellTiter-Glo ATP luminescence, 72 h | Potency, µM (top dose mostly 46.1 µM), most hits filed as cytotoxic | actives 1.4% (n = 400,000) | AID 1347075; also: % is scaled to controls: 0 for no effect and ±100 for the full control effect; nearly all actives have a fitted effect of over 60% in size
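72 h, 37 °C compound treatment of KB-3-1 parental cells; CellTiter-Glo added, 10 min, luminescence read. Data corrected against DMSO-only plates and normalized before curve fitting.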
ATXN2 expr inh – reduces ATXN2 reporter expression in HEK-293 cells; HEK-293 ATXN2-luciferase reporter, luminescence, 24 h; Potency, µM (series often up to 57 µM), for inactives: top-dose activity change, negative = inhibition, actives largely listed as inhibitors; actives 0.72% (n = 360,000); also: % is scaled to controls: 0 for no effect and ±100 for the full control effect; nearly all actives have a fitted effect of over 55% in size
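qHTS (up to 57 uM final) was run with 24 h compound exposure of reporter cells at 37 °C. Each well was multiplexed: SteadyGlo luminescence measured ATXN2-luciferase expression after a fluorogenic Gly-Phe-AFC viability readout (25 uM final).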
ATXN viability – reduces viability in counter-screen for ATXN expression inhibitors | S2 cells (HEK-293 line with an ATXN2-luciferase reporter) viability, CellTiter-Fluor protease fluorescence, 24 h | Potency, µM (titrated, usually from 56.7 µM), actives largely listed as cytotoxic | actives 0.49% (n = 400,000); also: nearly all actives have a fitted effect of over 40% in size
An asterisk follows results filed as active; i = inactive; ? = inconclusive; / = not tested or not shown. Calls follow the shape of the dose curve; as a rule, active = well fitted curve in the direction sought with a large enough effect; inconclusive = small, poorly fitted or top-dose-only effect, or another doubt; inactive = no such curve, though single readings can be large; an effect the other way counts as inactive or inconclusive. Potency is read from the fitted curve at half-maximal effect.

SMILES	HepG2 viability	TGFb SMAD3 inh	KB-V1 cytotox	KB-3-1 cytotox	ATXN2 expr inh	ATXN viability
COc1ccc(N2CCC(CNC(=O)Nc3ccccc3)C2)cc1 (stereo not given)	-21.3%	-2.5%	16.4µM*	i	-20.8%	i
Cc1cc(Cl)ccc1OCC(=O)N1CCCN(C(=O)COc2ccc(Cl)cc2C)CC1	-14.3%	?	5.8µM*	?	-28.9%	i
CCCCc1c(C)c(C#N)c2[nH]c3ccccc3n2c1=O	-51.8%	3.16µM*	?	?	?	i
CCCCc1c(C)c2cc(C)ccc2[nH]c1=O	1.1%	0.0%	?	i	8.5%	i
CCCCCCCC/C=C\CCCCCCCCN	/	/	/	/	-0.4%	i
COc1cccc(CCNc2ncnc3sc(C(=O)N4CCOCC4)c(C)c23)c1	/	/	/	/	/	i
O=C1NC[C@@H](CCCCN2C[C@H](Cc3ccc(O)cc3)N(CCc3ccccc3)C(=O)C2=O)N(CCC2CCCCC2)C1=O	/	/	i	i	17.7%	i
CC(=O)c1cccc(S(=O)(=O)N2CCN(c3nc(-c4cccs4)nc4ccccc34)CC2)c1	-1.9%	10.2%	i	i	/	/
COC(=O)c1ccc(NC(=O)CSc2nc(=O)n(Cc3ccco3)c3c2CCC3)cc1	-17.8%	?	i	i	?	?
COc1ccc(C(=O)N[C@H](C(=O)Nc2nc3ccccc3[nH]2)C(C)C)cc1	-3.8%	?	16.4µM*	2.06µM*	-13.4%	/
COc1ccccc1OCC(=O)NNC(=O)C1CCN(c2ncnc3sc(C)c(C)c23)CC1	-12.6%	?	i	i	/	?
COc1ccc(Nc2cc(C(=O)NCCCN3CCOCC3)c3ccccc3n2)cc1	-0.8%	11.6%	i	i	0.0%	i
CCOC(=O)Cc1csc(NC(=O)Nc2cccc(Cl)c2)n1	-42.7%	?	14.6µM*	i	-36.7%	?
O=C(NCCCN1CCCC1)c1ccc2c(c1)N(Cc1ccccc1F)C(=O)c1ccccc1S2(=O)=O	-0.3%	1.9%	?	i	2.2%	i
CCOC(=O)CS(=O)(=O)c1nc(-c2ccc(F)cc2)cc(C(F)(F)F)n1	-95.8%	?	i	3.26µM*	?	/
C#CCN(C[C@@H]1[C@@H](OC(=O)NCc2ccccc2F)[C@@H](OC(=O)NCc2ccccc2F)Cn2c(=O)ccc(=O)n21)S(=O)(=O)c1ccc(C)cc1	12.6µM*	11.2µM*	i	14.6µM*	3.98µM*	3.98µM*
CC(=O)Nc1ccc(NC(=O)C2(C)Cc3c(-c4cccc(NC(C)=O)c4)ccnc3O2)cc1 (stereo not given)	0.1%	5.7%	i	i	-2.8%	i
Cc1oc(-c2cccc(Cl)c2)nc1CN1CCCC(C(=O)NC(C)c2ccc3c(c2)OCCO3)C1 (stereo not given)	-33.3%	?	25.9µM*	?	?	?
COCC1CCCN(Cc2ccc3c(c2)CN(C(=O)c2cn4ccc(C)cc4n2)CCO3)C1 (stereo not given)	/	/	/	/	/	i
CC(=O)c1cccc(-c2ccnc3c2CC(C(=O)NCc2ccco2)O3)c1 (stereo not given)	-30.8%	8.7%	0.92µM*	1.16µM*	-11.5%	?
CCOC(=O)N1CCN(Cc2ccc3c(c2)CN(C(=O)c2ccc(C#CC(C)(C)O)o2)CCO3)CC1	/	/	/	/	/	i
COc1cc(-c2noc(-c3ccc(N4CCN(C)CC4)c([N+](=O)[O-])c3)n2)cc(OC)c1OC	1.5%	-0.5%	i	i	10.2%	i
CCOc1cccc2cc(-c3nc(-c4ccc(Cl)cc4)c(C)s3)c(=O)oc12	-27.2%	-12.5%	?	i	3.4%	i
CC1CN(CC(O)COC(c2ccc(Cl)cc2)c2ccc(Cl)cc2)CC(C)O1 (stereo not given)	15.8µM*	?	?	?	?	?
Cc1cc(C)cc(-n2nnc(C(=O)NCc3ccc4c(c3)OCO4)c2N)c1	-27.7%	0.0%	8.2µM*	i	-13.7%	?
SMILES	HepG2 viability	TGFb SMAD3 inh	KB-V1 cytotox	KB-3-1 cytotox	ATXN2 expr inh	ATXN viability
O=Cc1ccc(OCc2cccc(C(F)(F)F)c2)cc1O	-32.8%	?	i	i	-10.7%	i
CCCCc1c(-c2cccc(Cl)c2)ncn1CCc1ccccc1OC	/	/	10.3µM*	?	?	/
OC1(c2ccccc2)CC(c2ccccc2)c2ccccc2O1 (stereo not given)	22.4µM*	?	?	?	?	i
CC(=O)Nc1cccc(-c2ccnc3c2CC(C(=O)NCc2cccs2)O3)c1 (stereo not given)	-14.8%	4.5%	i	5.8µM*	-1.5%	?
CCOC(=O)C1CCN(C(=O)c2ccc3c(c2)N=C(CC)c2cc(C)ccc2S3)CC1	-20.6%	10µM*	i	i	-27.7%	i
CCOC(=O)C1CCCN(S(=O)(=O)c2cc(OCC(=O)NC3CCCCC3)c(C)cc2Cl)C1 (stereo not given)	17.0%	-4.6%	16.4µM*	i	-21.9%	i
COc1ccccc1Nc1c2c(nc3ccccc13)CCC2	-26.6%	17.8µM*	?	?	?	?
Cc1ccc(S(=O)(=O)Nc2ccccc2O)cc1	/	/	i	i	/	/
C/C(=N\Nc1nc(N2CCCCC2)nc(N2CCOCC2)n1)c1ccccc1O	-49.9%	-24.0%	16.4µM*	?	?	i
N#Cc1ccccc1OCC(=O)Nc1cccc(S(=O)(=O)N2CCCC2)c1	3.2%	-6.2%	i	i	-12.5%	i
OCC(O)COc1ccc(Cl)cc1 (stereo not given)	/	/	/	/	/	i
Cc1ccc2nc(NC(=O)CSCC(=O)OCC(=O)c3ccc(Br)cc3)sc2c1	-19.2%	-0.5%	i	i	5.62µM*	i
CCCCOC(=O)c1ccc(NC(=O)/C(C#N)=C/c2ccc(C)o2)cc1	11.1%	2.5%	i	i	5.0%	i
CCc1ccc(NC(=O)Nc2cnccn2)cc1	-1.7%	-10.4%	i	i	52.7%	i
CCOC(=O)[C@H](CCc1ccccc1)N[C@H]1CS[C@H](c2cccs2)CN(CC(=O)O)C1=O	/	/	/	/	70.5%	i
Cc1ccc(-c2nn3c(=O)cc(CN4CCN(C(=O)Nc5cc(Cl)ccc5C)CC4)nc3s2)cc1	5.4%	7.3%	i	i	8.0%	i
CCC(=O)Nc1cccc(C(=O)/C=C/c2ccc(F)cc2)c1	14.1µM*	20µM*	i	?	?	?
CCCCCOc1ccc(Cn2c(=O)oc3ccc(C)cc32)cc1OC	-30.2%	-27.7%	?	i	-15.6%	i
Nc1nc(=S)c2n[nH]nc2[nH]1	-27.8%	-21.5%	i	?	/	/
